82 molecules from ChEMBL document CHEMBL4888484, “Replenishing the malaria drug discovery pipeline: Screening and hit evaluation of the MMV Hit Generation Library 1 (HGL1) against asexual blood stage Plasmodium falciparum ,using a nano luciferase reporter read-out” (2022) can be followed below.

In all, about 150,000 compounds went through this assay and about 540 (0.36%) showed an effect of 50% or more. The list comes from a sample in which strong results are over-represented; it also holds similar structures and randomly drawn compounds.

The subject of this assay is Plasmodium falciparum. Briefly: Primary screen in NF54 nanoGlo assay, in single point, at 2uM, 72h; a lower Z score goes with more inhibition. The assay is classed as functional, Erythrocyte. The note with it: timepoint 72 hour.
Regarding `COC(=O)C1(NC(=O)OC(C)(C)C)CC(CN2CCN(C)CC2)C1` (centres undefined), the “% Inhibition” value is given as 10% and the Z score worked out at -2.05.
On to `Cc1cccc(C)c1OCC(=O)Nc1ccc(-c2nc3cc4ccccc4cc3[nH]2)cc1`, for which the “% Inhibition” value is recorded as 49% and the Z score came out at -5.57.
On to `COc1ccc(-c2cnc3n2CCCC3)cc1`, for which the “% Inhibition” value is on record as -23% and the Z score amounted to 2.75.
`COc1cccc(-c2nc(C)c(C(=O)NC[C@@H]3CCCN4CCCCC34)s2)c1` (some centres undefined): the “% Inhibition” value is -1% and the Z score is recorded as 0.17.
For the molecule `COc1ccc2cc(-c3nc(CCN(C)C(=O)c4cccc(Cl)c4)no3)[nH]c2c1`, the “% Inhibition” value is listed as -9% and the Z score is 1.75.
The matching figures for `COc1ccc(C[C@@H]2C3=C(CCCC3)CCN2C(=O)c2cc(C)on2)cc1`: -5% and 0.97.
`N[C@@H]1CCN(C(=O)c2cccnc2Oc2cccc(Br)c2)C1`: the “% Inhibition” value is given as -12% and the Z score amounted to 1.38.
Turning to `CC(C)(C)CCCC(=O)NCCn1cnnc1C1CC1`, the “% Inhibition” value is -7% and the Z score is listed as 1.32.
For the molecule `Cc1c(C(=O)NC[C@H]2CCCOC2)[nH]c2c(Cl)cccc12`, the “% Inhibition” value was -9% and the Z score is 1.62.
On to `Nc1nnc(N[C@H]2COc3ccccc32)[nH]1`, for which the “% Inhibition” value is reported as 0% and the Z score is given as 0.03.
On the same counts, the results for `O=C(N[C@H](c1ccccc1F)C1CCCC1)C1CCN(C(=O)c2ccco2)CC1` are -9% and 0.87.
The matching figures for `COc1c2c(cc3c1[C@H](CC(=O)Cc1ccccc1)[N+](C)(C)CC3)OCO2`: -1% and 0.08.
The matching figures for `Cc1ccccc1Cn1cnc2c1c(=O)n(C1CC1)c(=O)n2-c1ccccc1C`: 5% and -0.48.
Regarding `Cc1nn(C(F)F)cc1-c1ccc(C(=O)N[C@H]2CCCC[C@@H]2O)cc1`, the “% Inhibition” value was found to be 1% and the Z score worked out at -0.28.
On the same counts, the results for `Cc1cc(C)c(NC(=O)OCc2cccc3cccnc23)c(C)c1` are 88% and -13.23.
On the same counts, the results for `COc1ccc2[nH]c3c(c2c1)CCN(C(=O)c1cc(Cl)cc(Cl)c1)[C@@H]3c1ccccc1OC` are -11% and 1.21.
On the same counts, the results for `CCc1ccc(NC(=O)[C@H](C)N2CCC(NS(=O)(=O)c3cccs3)CC2)cc1` are 76% and -7.11.
On to `c1ccc2c(C(c3c[nH]c4ccccc34)c3c[nH]c4ccccc34)c[nH]c2c1`, for which the “% Inhibition” value is -27% and the Z score was 3.19.
The matching figures for `Cc1ccc(C(=O)Nc2ncn(Cc3c(F)cccc3Cl)n2)cc1`: -15% and 1.74.
On the same counts, the results for `Cc1ccc(C)c(C(=O)Nc2cnc(-n3nc(C)cc3C)nc2)c1` are 5% and -0.75.
On the same counts, the results for `Clc1cccc(-c2ccc(CNC3CCCCC3)o2)c1` are -9% and 1.31.
In the case of `Clc1ccc(COc2ccc(Br)cc2CNc2ccc(-c3nc4ccccc4o3)cc2)c(Cl)c1`, the “% Inhibition” value is reported as -39% and the Z score is reported as 4.57.
On the same counts, the results for `NC(=O)[C@@H]1CCCN1S(=O)(=O)c1ccc2c(c1)CCC(=O)N2` are -13% and 1.82.
On the same counts, the results for `C[C@]1(c2cnccn2)NC(=O)N(Cc2cc(F)ccc2OC(F)F)C1=O` are -4% and 0.57.
The matching figures for `O=C(c1cccc(-n2cnnn2)c1)N1CCn2c1nc1ccccc12`: 2% and -0.23.
In the case of `COc1ccc(F)cc1S(=O)(=O)N1CCn2c(nn(C)c2=O)C1`, the “% Inhibition” value was -13% and the Z score was 2.3.
The matching figures for `Cc1nn(C)c(Cl)c1NC(=O)OCc1ccc(F)cc1`: 54% and -1.24.
Take `CN(C)S(=O)(=O)N1CCC2(CCC(=O)N(CCc3ccccn3)C2)CC1`: the “% Inhibition” value was determined as -12% and the Z score is given as 1.7.
On the same counts, the results for `COc1ccc(C2CC(c3ccc(C)cc3)n3ncnc3N2C(=O)c2ccccc2)cc1` (centres undefined) are 32% and -3.62.
Take `Cc1cnc(C(=O)NC2CCCCCCC2)cn1`: the “% Inhibition” value is listed as 18% and the Z score was determined as -2.33.
The matching figures for `COc1ccccc1N(Cc1ccccc1)C1=NC(=[N+](Cc2ccccc2)c2ccccc2OC)c2ccccc21`: 73% and -6.15.
On the same counts, the results for `Cc1cccc(CN(CC2CCN(C3Cc4ccccc4C3)CC2)C[C@H]2CCCO2)n1` are -1% and 0.18.
Turning to `CCc1cnc(CN2CCC[C@H]2c2noc(CC)n2)o1`, the “% Inhibition” value is on record as -10% and the Z score is 1.41.
Regarding `COc1cccc(C2c3[nH]c4ccccc4c3C[C@H]3C(=O)N(C4CCN(Cc5ccccc5)CC4)CC(=O)N23)c1` (some centres undefined), the “% Inhibition” value worked out at 15% and the Z score is recorded as -1.95.
For the molecule `Cc1ccsc1-c1nccn1CCNC(=O)c1ccc(F)cc1`, the “% Inhibition” value was -3% and the Z score is 0.58.
Take `COc1ccc(-c2c(-c3ccc(Cl)cc3)[nH]c3c2c(=O)[nH]c(=O)n3C)cc1`: the “% Inhibition” value is on record as -5% and the Z score worked out at 0.54.
The matching figures for `COCCN1CC[C@H](CN(C)c2ccncn2)C1`: 1% and -0.2.
The matching figures for `CC(C)(C)OC(=O)N[C@@H]1CCCN(Cc2nc(-c3ccco3)no2)C1`: -11% and 1.1.
As to `C[C@H](N)c1ccc(Nc2ncc3cc(-c4ccncc4)ccc3n2)cc1`, the “% Inhibition” value is 85% and the Z score is -9.36.
Regarding `OC1CCC(NC(=NC2CC2)NCc2ccccc2F)CC1` (centres undefined), the “% Inhibition” value is given as -9% and the Z score worked out at 1.4.
On the same counts, the results for `COc1ccc(CC(=O)Nc2cc(C)n(-c3cccc(Cl)c3)n2)cc1` are 80% and -8.55.
For `CCCN(CCc1cccs1)C(=O)CCc1cscn1`, the “% Inhibition” value is on record as -14% and the Z score is 1.18.
As to `Cn1ccnc1[C@@H]1CCCN1Cc1nccn1Cc1ccccc1`, the “% Inhibition” value is given as 50% and the Z score is reported as -4.75.
On the same counts, the results for `Cc1cc(C)c(C(=O)N2C[C@H](F)C[C@H]2C(N)=O)o1` are 1% and -0.13.
The matching figures for `Cc1nnc(-c2ccco2)c2cn(-c3ccc(Cl)cc3)nc12`: 69% and 1.
`Cc1ccc(S(=O)(=O)Nc2cc3nc4ccccc4nc3n2CCc2ccccc2)cc1`: the “% Inhibition” value turned out to be 100% and the Z score was -10.64.
With `COc1ccc(C(=O)Nc2ccc3nc4c(c(Nc5ccc(OC)c(OC)c5)c3c2)CCCC4)c(OC)c1`, the “% Inhibition” value is recorded as -8% and the Z score is 0.97.
For `CCN1CCN(Cc2cccc3cccnc23)C(C)(C)C1=O`, the “% Inhibition” value was -9% and the Z score is 1.65.
As for `Cc1ccc(-c2ccc(C(=O)Nc3cccnc3)o2)cc1Cl`, the “% Inhibition” value is on record as -2% and the Z score was 0.25.
As for `Cn1c(Cc2n[n+]3c(-c4ccccc4)cc(-c4ccccc4)nc3n2C)n[n+]2c(-c3ccccc3)cc(-c3ccccc3)nc12`, the “% Inhibition” value came out at 95% and the Z score is recorded as -10.43.
The matching figures for `Cc1cc(CS(=O)(=O)[C@@H](C)C(=O)NCc2ccccc2)on1`: -12% and 2.41.
The matching figures for `COc1c2c(cc3c1[C@@H](C#CCOc1ccccc1)[N+](C)(C)CC3)OCO2`: 64% and -13.6.
On the same counts, the results for `CCOC(=O)c1cn(CC2CCCCC2)c2nc(C)ccc2c1=O` are 23% and -2.66.
Consider `O=C(CNC(=O)OCc1ccccc1)Nc1ccc(F)cc1`, for which the “% Inhibition” value is given as 37% and the Z score came to 2.05.
On the same counts, the results for `Cn1cc(S(=O)(=O)NCc2cc(C3CC3)ncn2)cn1` are 16% and -2.16.
On the same counts, the results for `CC[C@@H](C(=O)Nc1cc(C)nn1-c1nc2c(c(=O)[nH]1)CCC2)c1ccccc1` are 17% and -3.37.
The matching figures for `CC(=O)N(CC[C@]1(Cc2ccccc2Cl)CCOC(C)(C)C1)Cc1ccco1`: 32% and 1.22.
In the case of `CCCN1C(=O)c2ccccc2N2C(=O)CC[C@@]12C(=O)Nc1ccccc1`, the “% Inhibition” value turned out to be 88% and the Z score is on record as -14.36.
The matching figures for `Cc1ccc(CN2C[C@@H](CO)[C@H](NC(=O)C3CCC3)C2)o1`: -6% and 0.86.
On to `Fc1cccnc1N1CCOC2(CCC2)C1`, for which the “% Inhibition” value is given as -15% and the Z score was 1.72.
On the same counts, the results for `Cc1ccnc(N2CCC(O)(Cn3ccnc3)CC2)n1` are -12% and 1.12.
The matching figures for `O=C(COc1ccc(Br)cc1)Nc1ccc2c(c1)OCCCO2`: -9% and 0.79.
The matching figures for `COCC(=O)Nc1cc(C2CC2)nn1-c1nc(C)cc(=O)[nH]1`: 4% and -0.78.
In the case of `c1ccc(-c2nc(CN3CCCCCCC3)cs2)cc1`, the “% Inhibition” value is listed as -10% and the Z score is reported as 1.49.
As to `Cc1ncsc1CCNC(=O)[C@H]1CCN(c2ccc(C(F)(F)F)cn2)C1`, the “% Inhibition” value was found to be -4% and the Z score is on record as 0.7.
On the same counts, the results for `Cn1c(-c2ccccc2)cn2cc(-c3ccc(F)cc3)nc12` are 38% and -0.19.
The matching figures for `Cc1ccc(CNC(=O)[C@]2(C)Cn3nc(C)cc3C(=O)N2c2ccc3c(c2)OCCO3)cc1`: -1% and 0.18.
Consider `COc1ccc(-c2c(-c3ccc(C)c(C)c3)[nH]c3c2c(=O)[nH]c(=O)n3C)cc1`, for which the “% Inhibition” value is reported as -4% and the Z score is 0.68.
For the molecule `Cc1ccc(C(=O)N2CCC3(CCc4nn(Cc5ccccc5)c(=O)n4CC3)CC2)s1`, the “% Inhibition” value is given as -7% and the Z score turned out to be 0.82.
The matching figures for `COc1ccc(-c2nc3c(c(N4CCC[C@@H]4C)n2)CCOCC3)cc1`: -10% and 0.99.
On the same counts, the results for `NC1CCOC(C2CCCCN2S(=O)(=O)c2ccc(C(F)(F)F)s2)C1` (centres undefined) are 4% and -0.63.
On the same counts, the results for `CCN1C[C@H](Nc2ncnc3sc(C)cc23)[C@@H](OC)C1` are -9% and 1.14.
As to `O=C(C[n+]1ccccc1-c1nc(-c2ccc(Cl)cc2)cs1)c1ccccc1`, the “% Inhibition” value is reported as -7% and the Z score stood at 1.
Turning to `O=C(Nc1cccc2cccnc12)c1csnn1`, the “% Inhibition” value was 6% and the Z score was determined as -1.1.
The matching figures for `CCc1nccc(-c2c(-c3ccccc3)ncn2CCN2CCOCC2)n1`: -6% and 0.83.
The matching figures for `CO[C@@H]1CCC[C@@H]2CN(C(=O)C3(c4ccccc4)CCCC3)C[C@@H]21`: -4% and 0.35.
Consider `CC(C)(C)n1cnc(C(=O)N2CCCC23CCCCC3)n1`, for which the “% Inhibition” value is reported as 0% and the Z score was determined as -0.06.
For the molecule `Cc1ccc(C)c(-c2cnn(CC3CC3)c2)c1`, the “% Inhibition” value is recorded as 0% and the Z score was determined as 0.02.
On the same counts, the results for `CCC(C)(C)NC(=O)Cn1c(C)ccc(NS(=O)(=O)c2ccc(C)cc2)c1=O` are -4% and 0.69.
`CC(C)CNC(=O)c1[nH]cnc1C(=O)N1CCC(Cc2ccccc2)CC1`: the “% Inhibition” value is listed as 31% and the Z score was -3.65.
The matching figures for `Cc1ccc(CNC(=O)NCC(=O)N2CCC=C(F)C2)cc1`: 0% and 0.03.
On the same counts, the results for `Cc1nc(NC(=O)NCCn2ncnn2)sc1C` are 31% and -4.22.
